Screening results as filed in PubChem.
Hits are enriched below; roughly 2.4% of the tested compounds scored in any of these assays.
D2 ag-1: activates the human D2 dopamine receptor; P14416; HEK293 T-REx D2 cells, calcium flux agonist mode; activation, % at 2 µM; actives 0.53% (n = 340,000);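 active = activation over 3 SD above normal in the single-dose calcium agonist read, cut at about 30% in these data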; note: 0% is about no effect
Target sequence (P14416 whole entry, looked up): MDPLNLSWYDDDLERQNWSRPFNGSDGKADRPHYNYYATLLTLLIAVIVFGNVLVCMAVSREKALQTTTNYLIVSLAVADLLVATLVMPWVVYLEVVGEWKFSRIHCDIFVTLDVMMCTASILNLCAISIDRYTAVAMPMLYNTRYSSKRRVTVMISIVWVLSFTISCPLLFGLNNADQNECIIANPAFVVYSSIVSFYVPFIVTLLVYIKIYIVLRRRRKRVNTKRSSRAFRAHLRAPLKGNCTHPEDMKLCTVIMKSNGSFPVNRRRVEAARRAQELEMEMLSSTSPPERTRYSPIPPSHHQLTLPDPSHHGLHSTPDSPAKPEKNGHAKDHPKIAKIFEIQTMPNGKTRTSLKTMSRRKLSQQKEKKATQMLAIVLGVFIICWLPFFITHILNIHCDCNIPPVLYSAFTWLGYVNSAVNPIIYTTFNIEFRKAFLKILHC
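Agonism scored from kinetic calcium signal (1 read/sec, 180 s) following compound pin transfer, after a 10 s baseline. Cells: HEK293 Trex line expressing inducible D2 receptor coupled to calcium, dye-loaded after overnight culture at 30 C.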
D2 PAM-1: positive allosteric modulators of human D2 dopamine receptor. DiscoveRx D2 beta-arrestin cells, luminescence, 90 min; 100% = 57 uM dopamine signal. actives 0.23% (n = 360,000). AID 624464. potentiation, % (test concentration not listed); in the data active = potentiation above about 50%; inconclusive = mostly about 30% to 49%
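PathHunter beta-arrestin assay in DiscoveRx D2 cells. Compounds were added with an EC20 of dopamine (50 nM final) for 90 min at 37 deg C. Luminescence was read 1 h after detection reagent, with 57 uM dopamine as the EC100 control.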
D2 ag-2: activates the human D2 dopamine receptor; P14416; actives 0.084% (n = 360,000); activation, % (test concentration not listed); AID 624465; DiscoveRx PathHunter D2 beta-arrestin, luminescence, 90 min; 100% = 57 uM dopamine signal; in the data active = activation above about 40%; inconclusive = between about 15% and that limit
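DiscoveRx PathHunter D2 beta-arrestin cells (2,100/well) attached overnight, then compound-stimulated 90 min at 37 C in HBSS/10 mM HEPES/0.1% Tween-20 buffer; beta-galactosidase complementation read by luminescence after 1 h at ambient temperature. Dopamine 57 uM final (EC100) as control.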
D2 PAM-2: D2 dopamine receptor (human) potentiation; HEK293 T-REx D2, calcium flux, EC20 dopamine potentiation; potentiation, % at 10 µM; actives 0.34% (n = 340,000); AID 485347;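 active = potentiation over 3 SD above the plate norm, cut at about 30% in these data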; note: 0% is about no effect
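Tetracycline-induced Hek293 Trex D2 cells, force-coupled to calcium, loaded with no-wash calcium dye. Compound added with 180 s kinetic read for agonism, then EC20 dopamine and a further 180 s read for potentiation.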
D2 antag: antagonists of human D2 dopamine receptor; P14416; HEK293 TREx D2 cells, calcium flux, dopamine EC80; inhibition, % at 10 µM; actives 2% (n = 340,000); AID 485344; in the data active = inhibition above about 30%; inactive = below that, where a call was filed; note: 0% is about no effect
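Tetracycline-induced HEK293 T-REx cells expressing D2 force-coupled to calcium signalling were dye-loaded, exposed to compound for 180 s, then challenged with an EC80 of dopamine; calcium flux was followed kinetically for a further 180 s.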
* marks the source's active call; other numbers are inactive results; ? = inconclusive; . = no result given.

SMILES	D2 ag-1	D2 PAM-1	D2 ag-2	D2 PAM-2	D2 antag
COc1cc(/C=C/C(=O)O)cc(S(=O)(=O)NCc2ccco2)c1OC	-0.7	-12.3	-0.3	1.4	0.6
Cc1ccc(C2=CC(=O)CC(C)(C)C2)cc1	-0.7	-12.1	-2.6	10.2	-13.7
CC(=O)Nc1ccc2c(c1)nc(CN1CCCC1)n2C	-0.1	-20.8	0.1	-0.8	9.8
COc1ccccc1CN=c1c([N+](=O)[O-])nn(-c2ccc3c(c2)OCCO3)n1O	-1.1	128.8*	?	4.8	8.3
CC1=C(C(=O)OCc2ccccc2)C(c2ccccc2Br)NC(=O)N1 (centres undefined)	1.0	?	97.5*	1.3	0.4
COc1ccc(C)cc1NC(=O)Nn1cnnc1	1.2	-10.8	-0.2	-3.2	5.8
CCSc1nnc(NC(=O)NC2CCCCC2)s1	0.0	-4.7	-5.3	2.7	-13.4
CCCC(c1nnnn1Cc1ccc(F)cc1)N1CCN(C2CCCCC2)CC1 (centres undefined)	-1.0	-21.1	-0.5	3.4	-12.3
O=C(NCCc1cnc[nH]1)Nc1cccc(C(F)(F)F)c1	0.2	-65.2	-2.6	-9.8	40.2*
O/N=C1\CCCc2ccccc21	0.2	-3.4	2.4	3.8	-11.7
CC(C)(CO)NC(=O)C(Cc1ccccc1)N1C(=O)c2ccccc2C1=O (centres undefined)	0.9	-9.5	-2.3	0.6	6.0
CCOc1ccccc1NC(=O)CSc1nncc2ccccc12	-0.4	-10.4	-0.7	34.7*	-26.5
c1ccc(Cn2c[n+](Cc3ccccc3)cn2)cc1	0.5	-5.0	-2.8	-5.6	43.1*
CCOC(=O)CN(C(=O)CSc1nnc2c(n1)[nH]c1ccc(F)cc12)c1ccccc1	-0.2	-24.7	-3.7	-19.5	72.5*
CCOC(=O)c1sc(NC(NC(=O)c2ccco2)(C(=O)OC)C(F)(F)F)nc1C (centres undefined)	0.2	-8.0	-2.3	-0.4	33.8*
Cn1cc(C(=O)N2CCc3ccccc3C2)c(=O)c2cc(S(=O)(=O)N3CCCCC3)ccc21	1.3	.	.	-16.8	-11.0
CCc1ccccc1N(C(=O)c1snc(C(N)=O)c1N)C(C(=O)NCC1CCCO1)c1ccc(C)o1 (centres undefined)	0.5	-1.1	4.8	0.1	32.6*
Cc1sc2ncnc(NC3CCN(Cc4ccccc4)CC3)c2c1C	0.6	-16.8	0.9	-20.4	68.0*
COc1ccccc1N(C)S(=O)(=O)c1ccc(C(=O)O)cc1	3.8	-0.7	-2.1	10.2	8.2
O=C(NCCSc1c[nH]c2ccccc12)c1c(F)cccc1F	0.4	0.5	-1.7	5.1	4.3
CC(=O)N(C(C)=O)N1C(=O)c2cccc3c(N4CCOCC4)ccc(c23)C1=O	8.8	-11.6	8.0	3.1	-3.5
C/C(=C\c1ccccc1)CN1CCN(c2ccccc2)CC1	-0.4	1.4	?	-5.6	-5.8
Cc1cc(N2CCN(Cc3ccccc3)CC2)n2nc(C)c(-c3ccccc3)c2n1	-0.6	-8.4	-3.3	-12.0	18.3
N/C(=N\OC(=O)c1ccco1)c1ccc(Br)cc1	2.5	52.0*	9.7	-6.6	-8.0
Cc1ccc(C(=O)OCC(=O)Nc2cccc(S(=O)(=O)N3CCCCC3)c2)s1	.	-5.2	1.6	.	.
SMILES	D2 ag-1	D2 PAM-1	D2 ag-2	D2 PAM-2	D2 antag
CCN(CC)c1ccc2c(C)c(Cl)c(=O)oc2c1	-0.3	-3.1	7.1	8.2	-5.5
N#Cc1c(C(F)(F)F)cc(-c2ccccc2Cl)[nH]c1=O	0.6	4.8	2.0	2.3	44.4*
CC1=C(C)CC(C(=O)NC2CCCC2)C(C(=O)O)C1 (centres undefined)	0.3	0.1	-1.5	4.7	-3.9
CCCCNC(=O)c1ccc2c(c1)S(=O)(=O)c1ccccc1C2=O	-1.0	10.9	4.6	-7.8	6.8
CCN(CC)S(=O)(=O)c1ccc(NC2CCN(Cc3ccccc3)CC2)nc1	-0.2	-7.0	-1.0	16.6	36.3*
O=C(N/N=C/c1cc([N+](=O)[O-])ccc1O)C1CCCCC1	1.8	-39.6	-6.1	5.0	-2.7
CN(C(=O)c1ccncc1)c1nnc(-c2ccccn2)s1	0.6	8.5	2.1	-2.2	34.7*
CCOCCn1c(=NC(=O)CSCC(=O)N2CCOCC2)sc2cc(OC)ccc21	-1.7	-7.1	-1.5	4.2	1.7
